# In paper PMC7862700, “An all-to-all approach to the identification of sequence-specific readers for epigenetic DNA modifications on cytosine”:
# Columns and labels:
# Experiment in all cases: DAPPL (digital affinity profiling via proximity ligation, sequencing); 10 mM Tris-HCl pH 7.5, 50 mM NaCl, 1 mM DTT, 4% glycerol, room temperature, 30 min; GST-TFs on glutathione beads, 16-mer random dsDNA library, 0.1% formaldehyde crosslink after washing; high values mean tight binding
# Conditions in all cases: protein: recombinant; tags: N-terminal GST; dsDNA, one strand shown
# ERG = molecular target: T1, ERG (Homo sapiens, UniProt P11308 1-479)
# T1 sequence: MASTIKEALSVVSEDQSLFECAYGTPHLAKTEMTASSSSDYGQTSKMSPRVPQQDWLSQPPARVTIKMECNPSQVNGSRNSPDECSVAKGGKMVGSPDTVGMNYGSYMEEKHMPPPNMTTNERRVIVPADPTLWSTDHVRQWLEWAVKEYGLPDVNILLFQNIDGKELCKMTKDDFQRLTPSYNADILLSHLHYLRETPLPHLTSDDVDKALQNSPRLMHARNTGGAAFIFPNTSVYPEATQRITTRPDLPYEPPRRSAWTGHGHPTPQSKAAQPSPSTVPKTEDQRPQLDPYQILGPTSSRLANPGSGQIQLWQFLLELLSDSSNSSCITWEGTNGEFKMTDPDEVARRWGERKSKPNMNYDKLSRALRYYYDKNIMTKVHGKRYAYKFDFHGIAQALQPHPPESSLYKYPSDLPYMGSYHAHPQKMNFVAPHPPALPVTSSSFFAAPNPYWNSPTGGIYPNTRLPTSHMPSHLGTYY
# Procedure, shortened: (§1)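 Sequencing on an Illumina NextSeq500 followed washing, crosslinking with 0.1% formaldehyde, proximity ligation (BsaI/T4 ligase, 1 h, 37 °C) and PCR amplification of pools that had been incubated for 30 min at room temperature with 200 nmole of a random double-stranded 16-mer DNA library in Tris/NaCl/DTT/glycerol buffer. Each pool held DNA-barcoded human transcription factors, expressed in yeast as GST fusions and captured on glutathione beads, plus a tag-only sample. Binding signal is a hexamer's read frequency for a factor divided by its frequency in the tag-only sample.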
# SPI1 = SPI1 (Homo sapiens, UniProt P17947 1-270)
# Procedure, shortened: as §1
# SPIB = SPIB (Homo sapiens, UniProt Q01892 1-262)
# Chain of SPIB (Q01892 whole entry): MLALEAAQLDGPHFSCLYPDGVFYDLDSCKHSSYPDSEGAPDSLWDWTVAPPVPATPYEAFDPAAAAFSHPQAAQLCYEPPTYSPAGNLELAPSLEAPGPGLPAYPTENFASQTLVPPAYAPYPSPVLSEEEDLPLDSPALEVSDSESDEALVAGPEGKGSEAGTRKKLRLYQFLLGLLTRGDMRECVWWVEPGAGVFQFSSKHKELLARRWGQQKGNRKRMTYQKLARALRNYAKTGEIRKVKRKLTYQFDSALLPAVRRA
# Procedure, shortened: as §1
# ELK3 = molecular target: T2, ELK3 (Homo sapiens, UniProt P41970 1-407)
# T2 sequence: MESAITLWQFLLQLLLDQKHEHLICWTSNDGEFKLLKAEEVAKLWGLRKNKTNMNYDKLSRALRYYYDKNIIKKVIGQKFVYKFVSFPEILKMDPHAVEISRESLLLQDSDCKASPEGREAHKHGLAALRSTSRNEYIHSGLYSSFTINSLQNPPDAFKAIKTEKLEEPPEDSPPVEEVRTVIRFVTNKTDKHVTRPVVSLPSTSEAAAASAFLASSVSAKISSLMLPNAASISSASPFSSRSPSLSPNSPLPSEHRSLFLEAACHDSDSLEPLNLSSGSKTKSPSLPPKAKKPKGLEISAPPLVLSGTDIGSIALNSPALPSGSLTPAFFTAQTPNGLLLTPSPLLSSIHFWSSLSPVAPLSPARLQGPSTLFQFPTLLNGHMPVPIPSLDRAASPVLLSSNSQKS
# Procedure, shortened: as §1
# SPIC = molecular target: T3, SPIC (Homo sapiens, UniProt Q8N5J4 1-248)
# T3 sequence: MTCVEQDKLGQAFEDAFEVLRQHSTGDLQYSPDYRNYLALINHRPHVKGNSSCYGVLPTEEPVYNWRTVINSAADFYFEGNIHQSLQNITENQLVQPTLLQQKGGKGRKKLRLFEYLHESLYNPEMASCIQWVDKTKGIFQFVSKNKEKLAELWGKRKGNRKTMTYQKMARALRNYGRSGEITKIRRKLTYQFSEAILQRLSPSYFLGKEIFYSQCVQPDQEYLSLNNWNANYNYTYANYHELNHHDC
# Procedure, shortened: as §1
# ETV2 = molecular target: T4, ETV2 (Homo sapiens, UniProt O00321 1-342)
# T4 sequence: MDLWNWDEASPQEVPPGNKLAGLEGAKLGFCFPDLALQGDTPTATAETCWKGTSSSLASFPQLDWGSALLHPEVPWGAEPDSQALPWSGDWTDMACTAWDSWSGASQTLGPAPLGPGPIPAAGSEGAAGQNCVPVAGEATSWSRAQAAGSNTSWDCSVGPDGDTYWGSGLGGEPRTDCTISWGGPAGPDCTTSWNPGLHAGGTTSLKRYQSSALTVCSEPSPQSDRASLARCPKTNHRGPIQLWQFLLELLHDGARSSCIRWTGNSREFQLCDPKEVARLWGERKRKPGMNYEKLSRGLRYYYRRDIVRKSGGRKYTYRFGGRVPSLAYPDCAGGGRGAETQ
# Procedure, shortened: as §1
# ERF = molecular target: T5, ERF (Homo sapiens, UniProt P50548 1-548)
# T5 sequence: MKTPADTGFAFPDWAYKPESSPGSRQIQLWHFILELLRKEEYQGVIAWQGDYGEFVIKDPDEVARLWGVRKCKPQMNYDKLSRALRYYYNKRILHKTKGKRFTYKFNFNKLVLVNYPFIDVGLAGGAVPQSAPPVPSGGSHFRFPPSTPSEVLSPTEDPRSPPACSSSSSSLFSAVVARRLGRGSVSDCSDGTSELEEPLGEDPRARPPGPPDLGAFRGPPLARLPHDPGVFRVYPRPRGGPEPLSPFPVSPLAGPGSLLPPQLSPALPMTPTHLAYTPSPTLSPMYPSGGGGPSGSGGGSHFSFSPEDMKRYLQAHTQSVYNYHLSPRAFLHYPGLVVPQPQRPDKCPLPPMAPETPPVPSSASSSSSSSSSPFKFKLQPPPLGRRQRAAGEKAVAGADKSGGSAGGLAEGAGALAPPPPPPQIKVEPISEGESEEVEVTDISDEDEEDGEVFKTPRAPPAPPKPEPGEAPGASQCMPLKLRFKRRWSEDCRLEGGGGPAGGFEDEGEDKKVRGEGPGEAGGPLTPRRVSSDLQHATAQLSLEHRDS
# Procedure, shortened: as §1
# ETS2 = molecular target: T6, ETS2 (Homo sapiens, UniProt P15036 1-469)
# T6 sequence: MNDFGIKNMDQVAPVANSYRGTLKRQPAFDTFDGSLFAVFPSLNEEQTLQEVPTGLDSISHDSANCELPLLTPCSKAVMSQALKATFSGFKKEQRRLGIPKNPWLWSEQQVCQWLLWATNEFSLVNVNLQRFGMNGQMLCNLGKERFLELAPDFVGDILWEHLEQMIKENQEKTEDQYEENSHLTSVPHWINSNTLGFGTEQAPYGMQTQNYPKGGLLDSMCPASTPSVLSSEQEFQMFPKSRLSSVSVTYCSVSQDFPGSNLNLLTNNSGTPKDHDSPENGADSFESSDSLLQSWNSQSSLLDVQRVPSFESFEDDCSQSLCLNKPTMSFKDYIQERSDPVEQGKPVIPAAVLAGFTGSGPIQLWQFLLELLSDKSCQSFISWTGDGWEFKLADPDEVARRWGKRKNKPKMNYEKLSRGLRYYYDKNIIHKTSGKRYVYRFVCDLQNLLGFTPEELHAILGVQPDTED
# Procedure, shortened: as §1
sequence,measurement,setting,value
TGCAGG,binding signal,ERG,"1.01 fold enrichment (6-mer frequency, TF over GST control)"
same,binding signal,SPI1,"1.03 fold enrichment (6-mer frequency, TF over GST control)"
same,binding signal,SPIB,"1.07 fold enrichment (6-mer frequency, TF over GST control)"
same,binding signal,ELK3,"1.03 fold enrichment (6-mer frequency, TF over GST control)"
same,binding signal,SPIC,"1.01 fold enrichment (6-mer frequency, TF over GST control)"
same,binding signal,ETV2,"1.03 fold enrichment (6-mer frequency, TF over GST control)"
same,binding signal,ERF,"1.01 fold enrichment (6-mer frequency, TF over GST control)"
same,binding signal,ETS2,"1.02 fold enrichment (6-mer frequency, TF over GST control)"
